A selection: hits, their analogues and other compounds. The true share with any hit is near 2.1%.
LANA-H2A inh: blockers of LANA interaction with H2A/H2B – biochemical, FP readout, HTS, primary screen; inhibition, % (test concentration not listed); cell-free LANA-H2A/H2B peptide, fluorescence polarization; hit rate 0.6% among 320,000; AID 2629, 2010; Protein LANA1 (Human herpesvirus 8 type P (isolate GK18)), Q9QR71; in the data active means inhibition mostly above about 10%, no sharp cut-off; inactive means mostly below about 6.7%
IDE inh: human IDE inhibitors in live cells, primary screen, fluorescence polarization, HEK cells, FAbetaB substrate. inhibition, % at 5.59 µM. FAbetaB cleavage. hit rate 0.41% among 320,000. Insulin-degrading enzyme (Homo sapiens), P14735;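 active means percent inhibition above the average of all tested compounds plus 3 SD, set per screening campaign, cut at about 16% in these data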;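 further: IDE supplied by intact live HEK cells; FP after avidin binding of uncleaved biotin substrate so inhibition keeps polarization high; 0% = DMSO wells and 100% = 60 µM reference IDE inhibitor Ii1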
HDAC3 inh: HDAC3 deacetylase inhibitors, primary screen, biochemical, fluorescence, cell-free homogeneous | Histone deacetylase 3 (Homo sapiens), O15379 | recombinant HDAC3, fluorogenic peptide/trypsin coupled | inhibition, % at 8.3 µM | hit rate 0.15% among 320,000 | AID 2718, 2010; in the data active means inhibition above about 26%, passing the limit was not always enough
IDE act: human IDE activators in live cells, primary screen, fluorescence polarization, HEK cells, FAbeta-B substrate; hit rate 0.073% among 340,000; Insulin-degrading enzyme (Homo sapiens), P14735; activation, % at 5.96 µM; AID 493087, 2011; FAbeta-B cleavage; 0% vehicle, 100% cell-free pure enzyme wells;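 active means activation above the mean of all tested compounds plus 3 SD, set per screening campaign, cut at about 17% in these data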
Mot1-301 SUMO: yeast Mot1-301 growth rescue at high temperature, primary screen, SUMOylation pathway inhibitor project, S. cerevisiae, ATP luminescence, 38.5C; S. cerevisiae Mot1-301 growth rescue; percent above DMSO median, 100 means doubled; growth rescue, % at 18.8 µM; hit rate 1% among 320,000;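 active means every valid replicate shows activation above 250% relative to neutral control wells; inactive means the rest, any valid replicate at or below 250%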;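 further: OY570 slx delta 5 strain wells were the positive control but not used for scaling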
Numbers without * were called inactive; i = inactive; . = no result shown.

SMILES	LANA-H2A inh	IDE inh	HDAC3 inh	IDE act	Mot1-301 SUMO
C[C@H](NC(=O)c1nc[nH]c1C(=O)N[C@@H](Cc1ccccc1)C(=O)OCc1ccccc1)C(=O)OC(C)(C)C	-4	4	31*	-4	-3
COc1cc(CN2CCC(Cc3ccccc3)CC2)cc([N+](=O)[O-])c1O	20*	5	-2	5	17
CC1CN(S(=O)(=O)c2cc(C(=O)N3CCCCC3C)ccc2Cl)CC(C)O1 (stereo not given)	-1	1	-3	1	-6
Brc1ccc(C2=CC(c3cccs3)n3ncnc3N2)cc1 (stereo not given)	59*	88*	-1	-129	-7
CCn1c(=O)c(-c2ccccc2)c(O)c2ccccc21	1	-1	-36	-2	3
COc1ccc(-c2cn3c(C)c(C(=O)Nc4cccc(C)n4)sc3n2)cc1	-1	1	-3	-1	6
CCCCOC(=O)CSc1nc2c(c(=O)[nH]c(=O)n2C)n1C/C=C(\C)Cl	12*	9	1	4	-8
Cc1ccc(N(Cc2ccccc2)C(=O)c2cc(S(=O)(=O)N3CCOCC3)ccc2N2CCCC2)cc1	-12	1	-1	0	4
Cc1csc(/C(=N/OC(=O)c2ccco2)C(N)=O)n1	-9	0	28*	1	-8
Cc1ccc(NC(=O)CN2C(=O)NC3(CCCCC3C)C2=O)cc1S(=O)(=O)N1CCCCC1 (stereo not given)	55*	0	3	10	-12
COc1cccc(C(C(=O)NC2CCCCC2)N(C(=O)CNC(=O)c2ccco2)c2cccnc2)c1 (stereo not given)	0	-4	-4	1	-15
CCN(CC)CCN1C(=O)C(O)=C(C(=O)c2ccc(C)o2)C1c1ccccn1 (stereo not given)	16*	4	-1	.	25
N#CC1=C(N)NC(=S)C(C(N)=O)C1c1ccc(Cl)cc1Cl (stereo not given)	-2	5	0	-26	-25
CCCCCCCCOc1ccc(C(=O)O)cc1	112*	6	8	2	80
Cn1nc(CC(=O)Nc2cccnc2N2CCOCC2)c2ccccc2c1=O	38*	6	1	.	-11
COc1ccc(NC(=O)c2ccc(COc3ccccc3Br)o2)cc1OC	-2	2	5	-2	8
CCOCCCn1c(=NC(=O)c2cccs2)c(C#N)cc2c(=O)n3ccccc3nc21	35*	-2	-323	7	-6
O=C(COc1ccc(C(=O)c2ccc(F)cc2)cc1)Nc1cccc(S(=O)(=O)N2CCOCC2)c1	3	-2	4	-7	1
NS(=O)(=O)c1ccc(CCNC(=O)C(=O)NCC2OCCN2S(=O)(=O)c2ccc(Cl)cc2)cc1 (stereo not given)	-1	-2	6	-2	1
Cc1cc(NC(=O)COC(=O)c2oc3c(ccc4ccccc43)c2C)no1	-6	0	-14	-2	7
O=C(NCC(=O)N(c1cccnc1)C(C(=O)NC1CCCCC1)c1ccccc1F)c1ccco1 (stereo not given)	2	-8	-7	1	7
Cc1cccc(NC(c2ccc(C)s2)c2ccc3ccc(C)nc3c2O)n1 (stereo not given)	-4	22*	-9	-13	-39
CCN(CC)S(=O)(=O)c1ccc(C)c(NC(=O)COC(=O)[C@@H]2CCCN2C(=O)c2cccs2)c1	15*	8	6	9	15
COc1cc([N+](=O)[O-])cc(/C=N/NC(=O)c2cc(-c3ccccc3)nc3ccccc23)c1O	-5	1	-2	13	-11
O=C(Oc1cccc(-n2cnnn2)c1)c1ccco1	-3	3	32*	2	0
SMILES	LANA-H2A inh	IDE inh	HDAC3 inh	IDE act	Mot1-301 SUMO
COc1cc(/C=C2\C(=N)N3N=C(S(C)(=O)=O)SC3=NC2=O)ccc1OS(=O)(=O)c1ccc(C)cc1	5	1	0	6	-22
O=C(/C(=C/c1ccc(Cl)cc1)c1nc2ccccc2[nH]1)c1cccs1	-9	1	4	0	521*
CCCCCOc1ccc(Cl)cc1CN1CCOCC1	-2	4	6	3	137
OCCCc1nc2n(n1)C(c1cccs1)C=C(c1ccc(Br)cc1)N2 (stereo not given)	102*	135*	0	.	23
CCOc1ccccc1NC(=O)C(c1ccccc1)N1CCN(CC(=O)N2CCCC2)CC1 (stereo not given)	-4	2	-4	8	-5
CCOC(=O)C1C(=O)C=C(C)C(C(=O)OCC)C1c1cccc([N+](=O)[O-])c1 (stereo not given)	27*	0	1	2	526
CC(C)(C)NC(=O)NC(=O)CN1CCN(c2ccccc2)CC1	-1	-2	8	-5	4
O=C1N[C@H](Cc2ccccc2)COC(=O)[C@@H](Cc2ccc(F)cc2)CC/C=C/C[C@H]1CC(=O)N(CCO)Cc1ccccc1	1	2	29*	2	7
O=C(Cn1c(=O)cnc2ccccc21)Nc1cccc(S(=O)(=O)N2CCOCC2)c1	26*	0	-5	6	4
COc1ccc(C2c3[nH]c4ccccc4c3C[C@H]3C(=O)N(c4ccccc4C(=O)N4CCC(C(=O)O)CC4)C(=O)N23)cc1 (stereo not given in full)	-3	4	-1	0	342*
CCC(CC)C(=O)Nc1nnc(SCC(=O)NC2CCCCC2)s1	-4	3	-9	2	10
Cc1noc(C)c1S(=O)(=O)N1CCN(S(=O)(=O)c2ccccc2C#N)CC1	4	0	1	2	-15
CNC(=O)N1CCC(C(=O)c2c(C)c(C)c(C)c(C)c2C)CC1	-4	0	2	4	15
CCOC(=O)c1c(C)[nH]c(C=Nc2ccc(OC)cc2)c1O	-2	-1	4	3	-17
Cc1nc(-c2ccc(C(=O)Nc3cc(S(N)(=O)=O)ccc3C)cc2)cs1	-2	3	-14	-7	15
COc1ccc(N2CCN(C(c3nnnn3C3CCCC3)C(C)C)CC2)cc1 (stereo not given)	4	-2	-1	2	-16
O=C(O)c1cc([N+](=O)[O-])ccc1Oc1ccccc1	.	.	.	6	.
O=C(CCC1CCCCC1)Nc1nnc(C(F)(F)F)s1	.	.	.	1	.
COc1ccc([C@H]2CC(=O)C=C(c3ccnc4ccc(Cl)cc34)C2)cc1	-1	0	-11	3	23
COCCCn1c2nc3ccccc3nc2c2c(=O)n(Cc3ccccc3Cl)cnc21	0	2	1	.	1
CCN(CC)C1=CC2=CC(=C(C#N)C#N)CCC2CC1 (stereo not given)	-4	-20	0	44*	i
COc1ccc(C(=O)COC(=O)C(CCSC)NS(=O)(=O)c2ccc(Cl)cc2)cc1 (stereo not given)	176*	-2	13	5	-20
O=C(NCCc1c[nH]c2ccccc12)Nc1ccccc1	-2	-3	1	4	-8
COc1ccc(C(=O)n2cnc3ccccc32)cc1	-1	6	33*	-5	-6
C=CCNC(=S)Nc1ccc(Br)cc1F	13*	-2	-3	1	-7

From PubChem
